The term inhibition denotes the relative decrease from the control value, in per cent.

The values below come from ChEMBL document CHEMBL3433997, “St. Jude Leishmania screening dataset” (2016).

Assay type in all cases: functional
In test [1] the target is Solute carrier family 2, facilitated glucose transporter member 1 (Homo sapiens) (UniProt P11166). The test can be described thus: ST_JUDE_LEISH: Cytotoxicity at 2uM final concentration against transgenic Leishmania Mexicana promastigotes LmGLUT1 that are glucose transport deficient and complemented with the human glucose transporter GLUT1. Activity is measured by DNA content using SYBR green in vitro.

The target of test [2] is Hexose transporter 1 (Plasmodium falciparum) (UniProt O97467). Description: ST_JUDE_LEISH: Cytotoxicity at 2uM final concentration against transgenic Leishmania Mexicana promastigotes LmPfHT that are glucose transport deficient and complemented with the Plasmodium falciparum hexose transporter. Activity is measured by DNA content using SYBR green in vitro.
Test [3] deals with Glucose transporter (Leishmania mexicana) (UniProt O61059). Description: ST_JUDE_LEISH: Cytotoxicity at 2uM final concentration against transgenic Leishmania Mexicana promastigotes LmGT2 that are glucose transport deficient and complemented with the L. Mexicana glucose transporter 2. Activity is measured by DNA content using SYBR green in vitro.

Solute carrier family 2, facilitated glucose transporter member 1 (Homo sapiens), sequence (P11166 whole entry): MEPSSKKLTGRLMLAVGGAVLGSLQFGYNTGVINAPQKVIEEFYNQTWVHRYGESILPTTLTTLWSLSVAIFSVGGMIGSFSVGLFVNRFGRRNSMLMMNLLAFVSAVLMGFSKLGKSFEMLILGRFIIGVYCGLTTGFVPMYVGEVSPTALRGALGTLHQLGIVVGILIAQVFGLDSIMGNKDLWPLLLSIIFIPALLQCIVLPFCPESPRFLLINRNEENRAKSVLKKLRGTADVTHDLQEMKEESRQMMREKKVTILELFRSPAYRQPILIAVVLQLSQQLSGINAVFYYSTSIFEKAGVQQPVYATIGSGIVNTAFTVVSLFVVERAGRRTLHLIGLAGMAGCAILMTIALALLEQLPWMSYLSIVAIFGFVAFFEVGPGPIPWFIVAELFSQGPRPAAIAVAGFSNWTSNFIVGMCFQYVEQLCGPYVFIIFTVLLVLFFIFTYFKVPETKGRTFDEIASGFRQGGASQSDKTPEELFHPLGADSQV

Turning to `COc1cccc(CNC(=O)c2cc(CNCc3ccccc3)ccc2-c2cccc(CNCc3ccc(-c4ccccc4)cc3)c2)c1`, the figures for the inhibition in test [1], in test [2] and in test [3] were 3.83%, 4.88% and 6.21%, respectively.

Turning to `COc1ccc(NC(=O)/C=C/c2cc(Br)ccc2F)cc1OCCN(C(C)C)C(C)C`, the results for the inhibition in test [1], in test [2] and in test [3] were 0.52%, 0.38% and 0.14%, respectively.

As for `CC(C)[C@@H](C(=O)NCc1cccc(C(F)(F)F)c1)N1C(=O)CCC1C(=O)Nc1ccc([N+](=O)[O-])cc1` (stereo partly drawn), the inhibition in test [1] stood at 2.24%; in test [2], 1.67%; in test [3] it was 2.73%.

`COc1cccc(C(NC(=O)c2ccccc2)c2ccc3cccnc3c2O)c1` (stereo not drawn): the results for the inhibition in test [1], in test [2] and in test [3] were -0.96%, 2.16% and -1.64%, respectively.

For the molecule `Cc1cccc2nc(-c3ccc(-c4cccc(NC(=O)C(C)CN(C)C)c4)s3)[nH]c12` (stereo not drawn), the values for the inhibition in test [1], in test [2] and in test [3] were -0.15%, 1.85% and 0.27%, respectively.

Take `COc1ccc(NC(=O)N2CCCN(CCCCCNC(=O)/C=C/c3ccc(C(F)(F)F)cc3)CC2)cc1Cl`: the results for the inhibition in test [1], in test [2] and in test [3] were -0.26%, -1.14% and 2.8%, respectively.

Turning to `O=C(Nc1ccnc(N2CCCN(Cc3cccc(O)c3)CC2)c1)c1ccc(F)cc1`, the inhibition was found to be 2.79% in test [1], 0.77% in test [2] and 4.83% in test [3].

Turning to `O=C(/C=C/c1ccc(Cl)c(Cl)c1)NCCCCCCN1CCCN(C(=O)Nc2ccc(F)c(F)c2)CC1`, the results for the inhibition in test [1], in test [2] and in test [3] were 0.72%, 0.44% and 2.39%, respectively.

In the case of `COc1ccc(C(=O)N2CCC(CN3CCOC(c4ccccc4)(c4ccccc4)C3)CC2)cc1`, the figures for the inhibition in test [1], in test [2] and in test [3] were 0.77%, 2.13% and 2.45%, respectively.

`O=C(Nc1ccc(Cl)cc1)Nc1cccc(CCNCc2ccccc2)c1`: the inhibition in test [1] stood at 0.95%; in test [2] it was 0.57%; in test [3], 1.38%.

With `Clc1ccc(CNC2CCN(CC3CCCCC3)CC2)cc1`, the values for the inhibition in test [1], in test [2] and in test [3] were 5.87%, 11.2% and 10.2%, respectively.

`O=C(Nc1ccc(Br)cc1)N(CCN1CCOCC1)CC(O)COc1ccc(Cl)c(F)c1` (stereo not drawn): the inhibition in test [1] was -0.94%; in test [2], -1.53%; in test [3], 1.5%.

`CCCCCCCOc1ccc(NC(=O)Nc2ccc(Cn3ncc(N4CCCNCC4)c(Cl)c3=O)cc2)cc1`: the inhibition was -2.91% in test [1], -0.57% in test [2] and -1.59% in test [3].

Turning to `CC(C)C[C@H](NC(=O)c1cc2ccccc2s1)C(=O)N[C@H]1CCN(Cc2ccc(OCCCN(C)C)c(Cl)c2)C1`, the inhibition in test [1] amounted to 3.21%; in test [2], 2.95%; in test [3] it was 1.32%.

With `COc1ccc2nccc([C@@H](O)CN3CCC(NCc4nc5c(F)cccc5[nH]4)CC3)c2c1`, the inhibition in test [1] is 1.46%; in test [2] it was 0.84%; in test [3], -0.41%.

Consider `CC(C)N1CCN(C(=O)c2ccc(CN(C)CCCN3CCN(c4cccc(Cl)c4Cl)CC3)s2)CC1`, for which the figures for the inhibition in test [1], in test [2] and in test [3] were 0.58%, 0.7% and 0.8%, respectively.

`COc1ccc2nccc([C@@H](O)CN3CCC(NCc4nc5ccccc5s4)CC3)c2c1`: the inhibition in test [1] was 4.29%; in test [2] it was 6.41%; in test [3], -0.69%.

Take `CCCCCN1CCCC(NS(=O)(=O)c2ccc(C(=O)Nc3ccc(C(F)(F)F)cc3)cc2)C1` (stereo not drawn): the values for the inhibition in test [1], in test [2] and in test [3] were 6.19%, 4.12% and 1.89%, respectively.

Take `CCN(CC)CCCSc1ccc(-c2ccc(SCCCN(CC)CC)cc2)cc1`: the inhibition in test [1] came out at 88.5%; in test [2], 91.5%; in test [3] it was 78.2%.

With `Cc1cccc2nc(-c3ccc(-c4ccc(NC(=O)c5cncn5C)cc4)s3)[nH]c12`, the inhibition in test [1] was 11.3%; in test [2], 9.8%; in test [3], 7.26%.

Consider `CN(C)CCOc1cc(NC(=O)/C=C/c2cccc3ccccc23)ccc1I`, for which the results for the inhibition in test [1], in test [2] and in test [3] were 10.4%, 8.1% and 8.23%, respectively.

For the molecule `CC1(C)NC(N)=NC(=N)N1OCCSc1ccccc1`, the inhibition was 2.9% in test [1], 3.7% in test [2] and 3.37% in test [3].

As to `N#Cc1ccccc1C(=O)N(Cc1cncn1Cc1cccc(F)c1)CC1CC1`, the values for the inhibition in test [1], in test [2] and in test [3] were 6.38%, 10.2% and 8.88%, respectively.

Take `O=C(Nc1cccc(-c2ccc(-c3nc4cc(F)ccc4[nH]3)cc2)c1)c1ccncc1`: the inhibition came out at 4.46% in test [1], 2.3% in test [2] and 2.96% in test [3].

For the molecule `CCCC(C)NC(=O)[C@H]1CNCCN1C(=O)CCCc1ccccc1` (stereo partly drawn), the inhibition in test [1] is 8.59%; in test [2], 7.9%; in test [3], 3.67%.

On to `COc1cc(Nc2nc(N)c3cc(OC)c(OC)cc3n2)cc(OC)c1`, for which the inhibition in test [1] is 6.58%; in test [2], 5.6%; in test [3], 3.12%.

With `Clc1ccc(/N=C(/NCCCCCCCN/C(=N\c2ccc(Cl)cc2)Nc2ccc(Cl)cc2)Nc2ccc(Cl)cc2)cc1`, the inhibition in test [1] was 0.4%; in test [2] it was 1.89%; in test [3], -1.85%.

For the molecule `O=C(Cc1cccc2ccccc12)NC1CCN(c2ccnc3cc(Cl)ccc23)C1` (stereo not drawn), the inhibition was -2.29% in test [1], -1.67% in test [2] and -0.88% in test [3].

As for `CCN(CC)CCN(CCN(CC)CC)c1ccc2c(c1)Sc1c(Cl)ccc(Cl)c1S2`, the inhibition in test [1] is 1.42%; in test [2] it was 6.29%; in test [3], 3.91%.

As for `Cc1cccc2nc(-c3ccc(-c4cccc(CN5CCN(c6ccc(C#N)cn6)CC5)c4)s3)[nH]c12`, the inhibition is 0.91% in test [1], -1.69% in test [2] and 1.21% in test [3].

Turning to `O=S(=O)(Nc1cccc(CCN2CCC(N3CCCCC3)CC2)c1)c1ccc(Oc2ccccc2)cc1`, the inhibition is 4.33% in test [1], 4.71% in test [2] and 2.69% in test [3].

Consider `Cc1nc(C)c(-c2ccc(C(F)(F)F)cc2)c(O)c1Br`, for which the inhibition in test [1] stood at 2.72%; in test [2], 1.79%; in test [3] it was 0.77%.

As to `CS(=O)(=O)CCNCc1cc(-c2cc3ncnc(Nc4ccc(OCc5cccc(F)c5)c(Cl)c4)c3s2)cs1`, the inhibition worked out at 5.58% in test [1], 6.19% in test [2] and 5.4% in test [3].

Consider `CN=C(N)c1ccc(NC(=O)C=Cc2ccc(C(=O)Nc3ccc(C(N)=NC)cc3)cc2)cc1`, for which the inhibition in test [1] came to 9.91%; in test [2], 15.9%; in test [3], 4.6%.

As for `CC(Sc1nnc(-c2ccccc2Br)[nH]1)C(=O)Nc1ccc(F)cc1` (stereo not drawn), the values for the inhibition in test [1], in test [2] and in test [3] were 10.4%, 9.07% and 6.58%, respectively.

`O=C(NCCCN1CCC(N2CCCCC2)CC1)c1ccc2nc(N3CCCCC3)sc2c1`: the inhibition amounted to 5.78% in test [1], 8.39% in test [2] and 8.02% in test [3].
